From ChEMBL document CHEMBL1961873, “Compounds: GSK PKIS; Assays: Nanosyn kinase panel” (2012)

Assays:
[1] = molecular target: Ribosomal protein S6 kinase alpha-6 (Homo sapiens) (UniProt Q9UK32); conditions: at 1 µM;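 further: each value is a mean inhibition of RSK4 from a GSK PKIS panel screen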
[2] = molecular target: T1, Serine/threonine-protein kinase Sgk1 (Homo sapiens) (UniProt O00141); conditions: at 0.1 µM
T1 sequence (whole entry): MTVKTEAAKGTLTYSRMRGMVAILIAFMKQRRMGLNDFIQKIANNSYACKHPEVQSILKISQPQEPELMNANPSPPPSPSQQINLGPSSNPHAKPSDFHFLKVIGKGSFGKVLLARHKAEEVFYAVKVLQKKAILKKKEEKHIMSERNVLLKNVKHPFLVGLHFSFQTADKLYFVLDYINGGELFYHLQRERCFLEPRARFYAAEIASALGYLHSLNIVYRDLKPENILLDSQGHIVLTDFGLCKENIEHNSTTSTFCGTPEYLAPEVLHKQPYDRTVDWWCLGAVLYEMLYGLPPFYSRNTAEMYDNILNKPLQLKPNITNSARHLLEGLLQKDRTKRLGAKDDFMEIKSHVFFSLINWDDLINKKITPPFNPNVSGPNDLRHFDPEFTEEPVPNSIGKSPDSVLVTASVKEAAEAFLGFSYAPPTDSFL

[3] = molecular target: T1, Serine/threonine-protein kinase Sgk1 (Homo sapiens); conditions: at 1 µM
[4] = molecular target: T2, Serine/threonine-protein kinase Sgk2 (Homo sapiens) (UniProt Q9HBY8); conditions: at 0.1 µM
T2 sequence (whole entry): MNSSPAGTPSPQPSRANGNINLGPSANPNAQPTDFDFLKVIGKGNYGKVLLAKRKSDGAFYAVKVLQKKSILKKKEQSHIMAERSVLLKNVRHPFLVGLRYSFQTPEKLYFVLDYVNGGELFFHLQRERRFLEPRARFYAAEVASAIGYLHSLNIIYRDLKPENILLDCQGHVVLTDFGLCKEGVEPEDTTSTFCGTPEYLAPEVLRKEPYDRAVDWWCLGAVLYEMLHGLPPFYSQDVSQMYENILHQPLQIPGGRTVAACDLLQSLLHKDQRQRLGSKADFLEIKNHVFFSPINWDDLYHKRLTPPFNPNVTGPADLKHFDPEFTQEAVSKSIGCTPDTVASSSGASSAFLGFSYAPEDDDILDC

[5] = molecular target: T2, Serine/threonine-protein kinase Sgk2 (Homo sapiens); conditions: at 1 µM
[6] = molecular target: T3, Serine/threonine-protein kinase Sgk3 (Homo sapiens) (UniProt Q96BR1); conditions: at 0.1 µM
T3 sequence (whole entry): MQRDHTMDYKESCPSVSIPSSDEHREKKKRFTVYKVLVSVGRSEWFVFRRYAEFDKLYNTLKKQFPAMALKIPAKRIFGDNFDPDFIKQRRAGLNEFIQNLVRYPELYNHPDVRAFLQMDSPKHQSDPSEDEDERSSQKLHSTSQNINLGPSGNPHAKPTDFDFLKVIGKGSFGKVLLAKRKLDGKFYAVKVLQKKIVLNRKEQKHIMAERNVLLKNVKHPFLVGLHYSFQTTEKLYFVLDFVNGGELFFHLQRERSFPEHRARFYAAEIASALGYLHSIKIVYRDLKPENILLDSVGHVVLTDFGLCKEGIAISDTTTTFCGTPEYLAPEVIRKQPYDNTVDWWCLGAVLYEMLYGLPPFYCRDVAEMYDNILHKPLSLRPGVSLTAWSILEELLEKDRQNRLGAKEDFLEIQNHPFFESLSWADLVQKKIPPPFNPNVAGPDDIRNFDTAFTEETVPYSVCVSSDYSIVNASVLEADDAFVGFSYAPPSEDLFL

[7] = molecular target: T3, Serine/threonine-protein kinase Sgk3 (Homo sapiens); conditions: at 1 µM
[8] = molecular target: 5'-AMP-activated protein kinase catalytic subunit alpha-1 (Homo sapiens) (UniProt Q13131); conditions: at 0.1 µM
Chain of 5'-AMP-activated protein kinase catalytic subunit alpha-1 (Homo sapiens) (Q13131 whole entry, looked up): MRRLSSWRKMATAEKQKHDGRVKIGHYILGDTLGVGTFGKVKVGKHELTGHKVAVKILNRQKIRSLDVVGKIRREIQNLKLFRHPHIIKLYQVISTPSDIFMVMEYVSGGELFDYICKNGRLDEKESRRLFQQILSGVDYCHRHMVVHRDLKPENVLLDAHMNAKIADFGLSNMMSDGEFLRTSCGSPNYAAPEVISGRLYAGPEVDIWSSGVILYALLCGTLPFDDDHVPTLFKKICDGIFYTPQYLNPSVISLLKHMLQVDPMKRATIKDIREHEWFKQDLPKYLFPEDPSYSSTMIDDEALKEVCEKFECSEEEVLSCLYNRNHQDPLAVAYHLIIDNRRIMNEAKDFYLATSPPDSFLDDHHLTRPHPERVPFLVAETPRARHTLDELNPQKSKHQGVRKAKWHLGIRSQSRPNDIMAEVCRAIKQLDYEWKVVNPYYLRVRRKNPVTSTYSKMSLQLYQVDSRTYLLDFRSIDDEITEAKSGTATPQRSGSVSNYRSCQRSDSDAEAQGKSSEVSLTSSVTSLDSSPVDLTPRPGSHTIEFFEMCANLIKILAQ

[9] = molecular target: 5'-AMP-activated protein kinase catalytic subunit alpha-1 (Homo sapiens) (UniProt Q13131); conditions: at 1 µM
[10] = molecular target: 5'-AMP-activated protein kinase catalytic subunit alpha-2 (Homo sapiens) (UniProt P54646); conditions: at 0.1 µM
Chain of 5'-AMP-activated protein kinase catalytic subunit alpha-2 (Homo sapiens) (P54646 whole entry, looked up): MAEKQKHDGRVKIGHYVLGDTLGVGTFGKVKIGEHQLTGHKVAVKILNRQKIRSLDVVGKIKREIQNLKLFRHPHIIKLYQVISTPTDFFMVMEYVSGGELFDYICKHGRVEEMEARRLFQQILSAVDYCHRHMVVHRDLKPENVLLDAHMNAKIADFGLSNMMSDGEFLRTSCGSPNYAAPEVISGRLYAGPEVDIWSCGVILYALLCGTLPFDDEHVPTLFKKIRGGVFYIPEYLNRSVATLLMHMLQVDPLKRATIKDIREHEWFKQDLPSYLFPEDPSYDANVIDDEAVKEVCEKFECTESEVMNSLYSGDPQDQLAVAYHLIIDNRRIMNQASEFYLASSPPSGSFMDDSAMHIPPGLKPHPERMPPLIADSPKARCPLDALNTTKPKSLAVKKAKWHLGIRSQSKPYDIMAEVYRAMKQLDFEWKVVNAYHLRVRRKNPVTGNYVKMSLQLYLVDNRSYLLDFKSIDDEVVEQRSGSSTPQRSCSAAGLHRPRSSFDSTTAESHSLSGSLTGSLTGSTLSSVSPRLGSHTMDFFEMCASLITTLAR

[11] = molecular target: 5'-AMP-activated protein kinase catalytic subunit alpha-2 (Homo sapiens) (UniProt P54646); conditions: at 1 µM
[12] = molecular target: T4, NUAK family SNF1-like kinase 1 (Homo sapiens) (UniProt O60285); conditions: at 0.1 µM
T4 sequence (whole entry): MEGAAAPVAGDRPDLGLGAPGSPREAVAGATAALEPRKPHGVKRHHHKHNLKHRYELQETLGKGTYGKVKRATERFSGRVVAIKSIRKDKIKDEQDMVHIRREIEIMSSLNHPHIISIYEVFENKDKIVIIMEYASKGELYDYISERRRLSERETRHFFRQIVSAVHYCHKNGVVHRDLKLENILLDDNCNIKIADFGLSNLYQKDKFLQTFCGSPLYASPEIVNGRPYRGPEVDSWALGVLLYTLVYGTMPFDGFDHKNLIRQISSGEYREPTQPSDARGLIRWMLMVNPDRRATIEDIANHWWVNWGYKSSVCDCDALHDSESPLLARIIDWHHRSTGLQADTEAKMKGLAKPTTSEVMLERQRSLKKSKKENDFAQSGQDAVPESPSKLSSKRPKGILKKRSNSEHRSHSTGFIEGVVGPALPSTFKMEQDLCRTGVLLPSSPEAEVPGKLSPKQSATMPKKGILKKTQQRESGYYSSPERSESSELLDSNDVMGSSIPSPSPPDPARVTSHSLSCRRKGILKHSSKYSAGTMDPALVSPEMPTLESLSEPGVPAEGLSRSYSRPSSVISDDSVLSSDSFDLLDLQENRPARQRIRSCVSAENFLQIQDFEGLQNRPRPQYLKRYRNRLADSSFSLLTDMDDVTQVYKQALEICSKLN

[13] = molecular target: T4, NUAK family SNF1-like kinase 1 (Homo sapiens); conditions: at 1 µM
[14] = molecular target: T5, Serine/threonine-protein kinase BRSK1 (Homo sapiens) (UniProt Q8TDC3); conditions: at 0.1 µM
T5 sequence (whole entry): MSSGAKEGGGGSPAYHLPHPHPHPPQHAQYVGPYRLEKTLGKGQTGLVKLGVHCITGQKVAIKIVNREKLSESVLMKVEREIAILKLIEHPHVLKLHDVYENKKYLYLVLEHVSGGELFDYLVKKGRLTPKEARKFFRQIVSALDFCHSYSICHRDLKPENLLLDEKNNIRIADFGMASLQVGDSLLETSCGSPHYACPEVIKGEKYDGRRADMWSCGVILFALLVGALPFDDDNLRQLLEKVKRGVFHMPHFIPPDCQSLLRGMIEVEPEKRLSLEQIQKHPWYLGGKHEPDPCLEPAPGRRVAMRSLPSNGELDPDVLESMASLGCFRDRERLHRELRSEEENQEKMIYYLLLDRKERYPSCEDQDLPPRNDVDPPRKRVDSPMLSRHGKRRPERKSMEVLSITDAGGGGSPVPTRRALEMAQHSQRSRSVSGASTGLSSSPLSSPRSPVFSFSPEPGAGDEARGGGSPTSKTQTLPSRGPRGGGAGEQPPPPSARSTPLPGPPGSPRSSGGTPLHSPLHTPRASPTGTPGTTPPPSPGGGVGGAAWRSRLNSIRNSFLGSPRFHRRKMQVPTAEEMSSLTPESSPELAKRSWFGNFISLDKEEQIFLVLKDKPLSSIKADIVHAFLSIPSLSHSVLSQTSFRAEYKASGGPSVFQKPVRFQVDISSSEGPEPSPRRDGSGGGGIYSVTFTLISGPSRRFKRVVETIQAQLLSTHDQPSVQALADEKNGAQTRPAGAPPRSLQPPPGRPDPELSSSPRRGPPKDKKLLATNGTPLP

[15] = molecular target: T5, Serine/threonine-protein kinase BRSK1 (Homo sapiens); conditions: at 1 µM
[16] = molecular target: T6, Serine/threonine-protein kinase BRSK2 (Homo sapiens) (UniProt Q8IWQ3); conditions: at 0.1 µM
T6 sequence (whole entry): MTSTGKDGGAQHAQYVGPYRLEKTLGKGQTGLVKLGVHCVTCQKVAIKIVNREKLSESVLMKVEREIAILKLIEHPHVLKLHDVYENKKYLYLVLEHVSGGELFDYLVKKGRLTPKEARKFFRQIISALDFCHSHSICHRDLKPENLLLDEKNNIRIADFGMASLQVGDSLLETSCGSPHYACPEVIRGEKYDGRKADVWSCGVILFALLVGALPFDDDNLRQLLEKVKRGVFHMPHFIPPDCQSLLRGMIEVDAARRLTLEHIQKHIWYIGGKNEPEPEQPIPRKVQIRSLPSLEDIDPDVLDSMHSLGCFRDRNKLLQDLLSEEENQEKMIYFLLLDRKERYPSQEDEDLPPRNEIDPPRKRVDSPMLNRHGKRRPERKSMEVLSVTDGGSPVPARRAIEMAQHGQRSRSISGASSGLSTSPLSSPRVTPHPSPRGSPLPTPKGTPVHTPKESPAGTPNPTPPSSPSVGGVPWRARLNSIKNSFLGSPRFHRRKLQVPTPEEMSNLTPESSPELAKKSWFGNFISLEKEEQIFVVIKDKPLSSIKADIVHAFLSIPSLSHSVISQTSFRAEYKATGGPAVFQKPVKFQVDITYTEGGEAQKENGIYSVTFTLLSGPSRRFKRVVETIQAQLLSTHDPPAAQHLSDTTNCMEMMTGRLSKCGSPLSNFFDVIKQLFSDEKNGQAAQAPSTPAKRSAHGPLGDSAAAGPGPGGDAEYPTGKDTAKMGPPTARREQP

[17] = molecular target: T6, Serine/threonine-protein kinase BRSK2 (Homo sapiens); conditions: at 1 µM
[18] = molecular target: Calcium/calmodulin-dependent protein kinase type 1D (Homo sapiens) (UniProt Q8IU85); conditions: at 0.1 µM
Chain of Calcium/calmodulin-dependent protein kinase type 1D (Homo sapiens) (Q8IU85 whole entry, looked up): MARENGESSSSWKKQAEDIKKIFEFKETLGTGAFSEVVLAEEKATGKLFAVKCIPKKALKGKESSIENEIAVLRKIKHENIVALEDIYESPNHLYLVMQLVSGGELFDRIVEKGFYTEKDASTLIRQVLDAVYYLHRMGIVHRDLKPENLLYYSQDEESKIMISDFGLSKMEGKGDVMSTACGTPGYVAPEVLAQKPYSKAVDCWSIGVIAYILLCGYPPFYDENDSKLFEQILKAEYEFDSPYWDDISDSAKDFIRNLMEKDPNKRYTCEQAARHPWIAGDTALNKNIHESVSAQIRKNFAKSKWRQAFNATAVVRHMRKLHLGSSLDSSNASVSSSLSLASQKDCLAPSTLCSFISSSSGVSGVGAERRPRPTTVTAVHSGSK

[19] = molecular target: Calcium/calmodulin-dependent protein kinase type 1D (Homo sapiens) (UniProt Q8IU85); conditions: at 1 µM
[20] = molecular target: Calcium/calmodulin-dependent protein kinase type II subunit alpha (Homo sapiens) (UniProt Q9UQM7); conditions: at 0.1 µM;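 further: reported values are averages (mean inhibition of CAMK2A)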
Chain of Calcium/calmodulin-dependent protein kinase type II subunit alpha (Homo sapiens) (Q9UQM7 whole entry): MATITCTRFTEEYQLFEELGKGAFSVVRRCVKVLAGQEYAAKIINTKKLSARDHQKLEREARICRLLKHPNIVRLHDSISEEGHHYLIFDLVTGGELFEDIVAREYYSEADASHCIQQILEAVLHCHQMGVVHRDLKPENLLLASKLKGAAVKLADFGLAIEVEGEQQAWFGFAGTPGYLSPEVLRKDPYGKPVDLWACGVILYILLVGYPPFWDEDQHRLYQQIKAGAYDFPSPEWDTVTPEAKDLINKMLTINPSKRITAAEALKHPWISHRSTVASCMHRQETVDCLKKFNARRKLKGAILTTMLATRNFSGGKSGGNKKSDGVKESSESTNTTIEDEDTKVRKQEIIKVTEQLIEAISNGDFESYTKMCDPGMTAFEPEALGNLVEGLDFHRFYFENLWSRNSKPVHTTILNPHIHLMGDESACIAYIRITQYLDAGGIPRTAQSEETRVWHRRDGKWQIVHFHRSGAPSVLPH

Chain of Ribosomal protein S6 kinase alpha-6 (Homo sapiens) (Q9UK32 whole entry): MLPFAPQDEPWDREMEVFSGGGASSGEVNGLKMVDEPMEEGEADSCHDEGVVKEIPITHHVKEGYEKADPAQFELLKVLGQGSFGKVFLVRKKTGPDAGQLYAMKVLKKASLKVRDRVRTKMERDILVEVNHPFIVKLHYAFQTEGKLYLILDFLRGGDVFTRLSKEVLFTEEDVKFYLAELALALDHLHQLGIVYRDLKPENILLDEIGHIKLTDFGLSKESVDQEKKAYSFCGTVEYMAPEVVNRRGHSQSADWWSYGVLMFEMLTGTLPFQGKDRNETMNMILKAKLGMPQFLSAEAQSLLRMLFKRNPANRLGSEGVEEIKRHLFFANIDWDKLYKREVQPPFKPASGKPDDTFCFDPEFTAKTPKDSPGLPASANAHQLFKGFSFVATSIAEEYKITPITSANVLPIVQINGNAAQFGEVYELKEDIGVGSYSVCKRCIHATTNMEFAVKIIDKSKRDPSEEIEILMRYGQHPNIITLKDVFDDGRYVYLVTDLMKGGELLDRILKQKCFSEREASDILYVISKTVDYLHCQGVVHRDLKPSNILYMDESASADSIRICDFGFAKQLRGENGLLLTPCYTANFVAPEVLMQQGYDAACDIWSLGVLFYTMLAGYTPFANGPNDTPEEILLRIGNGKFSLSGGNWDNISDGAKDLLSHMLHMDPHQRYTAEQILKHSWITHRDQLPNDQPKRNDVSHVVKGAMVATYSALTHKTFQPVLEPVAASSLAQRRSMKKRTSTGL

SMILES: Cn1cc(C=C2C(=O)Nc3cccnc32)c2ccccc21
- inhibition [1]: 10.2%
- inhibition [2]: 1.6%
- inhibition [3]: 5.51%
- inhibition [4]: -2.41%
- inhibition [5]: 1.75%
- inhibition [6]: 1.35%
- inhibition [7]: 0.63%
- inhibition [8]: 5.84%
- inhibition [9]: 14.8%
- inhibition [10]: 4.46%
- inhibition [11]: 8.64%
- inhibition [12]: 8.91%
- inhibition [13]: 44.5%
- inhibition [14]: 4.71%
- inhibition [15]: 12.3%
- inhibition [16]: 6.03%
- inhibition [17]: 12.3%
- inhibition [18]: 0.99%
- inhibition [19]: 2.41%
- inhibition [20]: 1.58%

SMILES: CC1=C(C(=O)Nc2ccc3[nH]ncc3c2)C(c2ccc(Cl)c(Cl)c2)CC(=O)N1 (stereo not given)
- inhibition [1]: 5.82%
- inhibition [2]: 0.54%
- inhibition [3]: 6.57%
- inhibition [4]: 0.96%
- inhibition [5]: 8.76%
- inhibition [6]: 1.38%
- inhibition [7]: 10.8%
- inhibition [8]: 6.35%
- inhibition [9]: 34.8%
- inhibition [10]: 1.12%
- inhibition [11]: 7.05%
- inhibition [12]: -0.25%
- inhibition [13]: 14.9%
- inhibition [14]: 1.14%
- inhibition [15]: 10.1%
- inhibition [16]: 1.61%
- inhibition [17]: 15.5%
- inhibition [18]: -0.31%
- inhibition [19]: 1.37%
- inhibition [20]: 1.87%

SMILES: COc1cc2ncn(-c3cc(O[C@@H](C)c4ccccc4Cl)c(C(N)=O)s3)c2cc1OC
- inhibition [1]: 6.8%
- inhibition [2]: 3.98%
- inhibition [3]: 4.72%
- inhibition [4]: 4.32%
- inhibition [5]: 3.95%
- inhibition [6]: 4.22%
- inhibition [7]: 7.31%
- inhibition [8]: 3.57%
- inhibition [9]: 10.6%
- inhibition [10]: 1.04%
- inhibition [11]: 5.06%
- inhibition [12]: 3.52%
- inhibition [13]: 22.4%
- inhibition [14]: 8.66%
- inhibition [15]: 44%
- inhibition [16]: 19.4%
- inhibition [17]: 58.9%
- inhibition [18]: 1.43%
- inhibition [19]: 1.53%
- inhibition [20]: 1.15%

SMILES: COC(=O)Nc1nc2cc(Oc3cccc(NC(=O)Nc4cc(C(F)(F)F)ccc4F)c3)ccc2[nH]1
- inhibition [1]: 1.04%
- inhibition [2]: 0.32%
- inhibition [3]: 0.41%
- inhibition [4]: -2.66%
- inhibition [5]: -3.24%
- inhibition [6]: -0.34%
- inhibition [7]: -0.49%
- inhibition [8]: 1.64%
- inhibition [9]: 0.51%
- inhibition [10]: 0.44%
- inhibition [11]: 3.68%
- inhibition [12]: 0.14%
- inhibition [13]: -3.14%
- inhibition [14]: 1.74%
- inhibition [15]: 1.87%
- inhibition [16]: 1.38%
- inhibition [17]: 2.1%
- inhibition [18]: 0.54%
- inhibition [19]: 4.96%
- inhibition [20]: 0.56%

SMILES: COc1ccc(-c2ccncc2)cc1C(N)=O
- inhibition [1]: 3.03%
- inhibition [2]: 2.81%
- inhibition [3]: 3.03%
- inhibition [4]: 2.33%
- inhibition [5]: 1.26%
- inhibition [6]: 2.05%
- inhibition [7]: 6.23%
- inhibition [8]: 2.82%
- inhibition [9]: 5.78%
- inhibition [10]: 7.48%
- inhibition [11]: 4.51%
- inhibition [12]: 1.88%
- inhibition [13]: 5.44%
- inhibition [14]: 3.31%
- inhibition [15]: 4.66%
- inhibition [16]: 4.68%
- inhibition [17]: 8.59%
- inhibition [18]: -0.75%
- inhibition [19]: 1.22%
- inhibition [20]: 1.71%
